# Assay outcomes deposited in PubChem by National Center for Advancing Translational Sciences (NCATS).
# Hits are enriched below; roughly 3.6% of the tested compounds scored in any of these assays.
# HepG2 viability: HepG2 cytotoxicity, counter-screen for TGF-b inhibitors; HepG2 CAGA-GFP viability, ATP luminescence, 18 h; Potency, µM (series often up to 46.1 µM), for inactives: at the top dose activity change, negative = cytotoxicity, actives largely listed as cytotoxic; 0.76% of 410,000 active
#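 HepG2 CAGA-GFP cells (1000/well, DMEM with 1% FBS) received compound, then TGF-beta at 500 pg/mL final, and were incubated 18 hours at 37 degrees C. Viability was read by CellTiter-Glo luminescence. Media-only wells were set as complete cell-killing and DMSO as no toxicity.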
# A549 viability: kills or reduces viability of A549 cells in Nrf2 counter-screen | A549 ARE-Fluc cells, CellTiter-Fluor viability, 18-24 h | Potency, µM (titrated, usually from 46 µM), for inactives: at the highest dose activity change, negative = cytotoxicity, actives largely listed as inhibitors | 0.16% of 390,000 active | AID 504648; also: % is scaled to controls: 0 for no effect and ±100 for the full control effect
#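 A549 ARE_Fluc cells in 5% FBS OPTI-MEM were exposed to compounds in concentration-response for 18-24 h at 37 deg C. Viability was read by CellTiter-Fluor fluorescence (Ex 405/Em 525) after 30 min, before the luciferase read.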
# Nrf2 block: inhibitors of Nrf2 signaling; A549 ARE-Fluc reporter, luciferase luminescence, 18-24 h; Potency, µM (highest dose often 46 µM), inactives show top-dose activity change, negative = inhibition, usual class: inhibitors; 2.1% of 360,000 active; AID 504444; also: % is scaled to controls: 0 for no effect and ±100 for the full control effect; nearly all actives have a fitted effect of over 60% in size
#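 A549 ARE_Fluc cells (5000/well, 5% FBS OPTI-MEM) pre-incubated 2 h, then treated with compounds 18-24 h at 37C/5% CO2 in concentration-response. CellTiter-Fluor viability read first; BugLite luciferase luminescence after 15 min at room temperature gives Nrf2 activity.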
# Nrf2 ARE act: Nrf2 pathway activation; AREc32 ARE-luciferase reporter (MCF7-derived line), luminescence, 24 h; Potency, µM (series often up to 46.1 µM), without a hit: at the highest dose activation, hits mostly activators; 0.31% of 410,000 active; AID 624171; also: % of control where 0% means no effect; nearly all actives have a fitted effect of over 65% in size
#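 AREc32 cells carrying an ARE-driven firefly luciferase, 1000 cells/well in OPTI-MEM with 5% FBS, dosed after overnight attachment and incubated 24 hr at 37 deg C. Steady-Glo luminescence read after 30 min at RT.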
# TGFb inhibitor: TGF-b pathway inhibition; 1.2% of 410,000 active; HepG2 CAGA-GFP TGF-b/SMAD3 reporter, GFP fluorescence, 18 h; TGF-beta stimulated, 500 pg/mL final; Potency, µM (series often up to 46.1 µM), without a hit: top-dose activity, negative = inhibition, usual class: inhibitors; also: % is scaled to controls: 0 for no effect and ±100 for the full control effect; nearly all actives have a fitted effect of over 65% in size
#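 Per well, imaged GFP fluorescence of HEPG2 CAGA-GFP cells gives the signal; cells get compound, then TGF-beta (500 pg/mL final), 18 h at 37 degrees C; %Activity versus -TGF-beta and +DMSO controls.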
# Active calls of the source: *; ? = inconclusive; . = no result given; [ ] = remark or other dose. Calls follow the shape of the dose curve; as a rule, active = well fitted curve in the direction sought with a large enough effect; inconclusive = small, poorly fitted or top-dose-only effect, or another doubt; inactive = no such curve, though single readings can be large; an effect the other way counts as inactive or inconclusive. Potency is read from the fitted curve at half-maximal effect.
SMILES,HepG2 viability,A549 viability,Nrf2 block,Nrf2 ARE act,TGFb inhibitor
O=S(=O)(c1cccc(Cl)c1)n1c(/C=C/c2ccccc2Cl)nc2ccccc21,10µM*,-2%,.,-3%,?
CCCC(=O)NC(c1cccs1)c1cc([N+](=O)[O-])c2cccnc2c1O (stereo unspecified),-18%,?,21µM*,0%,-32%
CCN(CC)C(=O)CSc1nnc2nnc3cc(OC)ccc3n12,-43%,?,18µM*,4%,?
COc1ccccc1C(=O)N1CC(=O)Nc2ccc(F)cc2C1c1ccccc1 (stereo unspecified),-24%,6%,-27%,0%,-9%
O=S(=O)(c1cccs1)N1CCN(S(=O)(=O)c2cccs2)CC1,1%,-2%,-4%,0%,6%
CCC(C)NC(=O)c1ccccc1NC(=O)c1ccc(CSc2ccccc2)cc1 (stereo unspecified),16µM*,1%,-16%,0%,?
COc1ccc(-c2coc3c(C(=O)NCc4ccccc4)cccc23)c(C)c1,-7%,.,.,1%,?
CC(=O)OCC(=O)C1(O)CCC2C3CC(C)C4=CC(=O)C=CC4(C)C3=CCC21C (stereo unspecified),-10%,3%,2.1µM*,3%,3%
CC1(c2nnc(Cc3ccccc3)o2)CC(c2ccccc2)=NO1 (stereo unspecified),5%,6%,-2%,0%,2%
C=CCn1c(SCc2ccc(C(=O)Nc3nccs3)cc2)nnc1-c1ccc(C)c(Cl)c1,-20%,-18%,21µM*,1%,0%
O=C(c1ccc(S(=O)(=O)NCc2ccco2)cc1)N1CCCC1,-7%,1%,-5%,0%,-4%
OCC[C@H]1C[C@@H](O)[C@H](O)[C@]2(CCc3ccccc3CO2)O1,-1%,-2%,18%,-1%,1%
COc1ccc2ccccc2c1C(=O)/C=C\c1ccoc1,9%,-3%,11%,13µM*,-2%
O=C(CCn1nc(-c2ccc(Cl)cc2)ccc1=O)N1CCN(c2ccccc2)CC1,-32%,-1%,11%,0%,?
CC(C)(O)C(=O)NNC(=S)Nc1cccc(C(F)(F)F)c1,0%,5%,3%,1%,6%
CN(C(=O)c1sc2nc(N3CCOCC3)c3c(c2c1N)CCCC3)c1ccccc1,0%,1%,16µM*,1%,-1%
CC(=O)Nc1ccc(N(CC(O)Cn2c3ccccc3c3ccccc32)S(=O)(=O)c2ccc(C)cc2)cc1 (stereo unspecified),-49%,?,?,4%,14µM*
O=C(c1ccc([N+](=O)[O-])s1)N1CCN(c2ccccc2)CC1,-68%,?,21µM*,-3%,?
C#CC(=O)N(c1cccc(OC)c1)C(C(=O)NC1CCCC1)c1cccs1 (stereo unspecified),8.9µM*,-15%,16µM*,-2%,22µM*
O=C(CCCC(=O)Nc1cccnc1)Nc1cccnc1,2%,1%,11%,0%,-4%
Clc1ccc(/C=C/c2ccc3ccccc3n2)cc1Cl,-21%,.,.,.,?
O=C(OC(C(=O)Nc1ccc([N+](=O)[O-])cc1Br)c1ccccc1)c1ccccc1 (stereo unspecified),-2%,0%,23µM*,0%,14%
Cc1ccccc1Nc1cc(C(=O)NCCCN2CCN(c3cccc(Cl)c3)CC2)c2ccccc2n1,-59%,?,.,0%,22µM*
CC1=C/C(=N\OS(=O)(=O)c2ccccc2)C(C)=CC1=O,11µM*,3%,-3%,-3%,10µM*
Cn1c(=O)c2c(nc(Sc3ncccn3)n2Cc2ccccc2Cl)n(C)c1=O,-6%,-10%,?,0%,-1%
SMILES,HepG2 viability,A549 viability,Nrf2 block,Nrf2 ARE act,TGFb inhibitor
Cn1c(CS(=O)Cc2c(Cl)cccc2Cl)nnc1SCc1ccc(Cl)cc1 (stereo unspecified),-26%,-1%,1%,4%,-26%
CN(CC(=O)Nc1cccc(F)c1)C(=O)CNS(=O)(=O)c1ccc(N(C)C)c([N+](=O)[O-])c1,-1%,?,1%,2%,-4%
O=C(OCC(=O)c1c[nH]c2ccccc12)c1ccc([N+](=O)[O-])s1,-5%,-8%,-6%,27%,4%
COc1cc(/C=C(\C#N)c2ccccn2)cc(OC)c1O,-25%,8%,2%,13µM*,29%
CN(CC(=O)N1CC=C(c2ccccc2)CC1)S(=O)(=O)c1ccc2c(c1)c(=O)n(C)c(=O)n2C,-13%,12%,1%,5%,?
Nc1nc2ccc([N+](=O)[O-])cc2[nH]1,-73%,-14%,-4%,0%,3%
CCN(CC)c1ccc(NC(=O)c2cncc(Br)c2)cc1,2%,-3%,5%,1%,9%
COc1cccc2c(N/N=C/c3ccc(O)c(O)c3)cc(C)nc12,-27%,2%,8%,10%,-21%
COc1ccc2[nH]c3c(N4CCC(O)(c5cccc(C(F)(F)F)c5)CC4)ncnc3c2c1,-98%,?,23µM*,-1%,?
COC(=O)c1c(C)cccc1C1CN=NC12Cc1ccccc1C2=O (stereo unspecified),-4%,-14%,7%,2%,0%
CCOc1ccc(NC(=O)c2nc(S(=O)(=O)Cc3ccccc3)ncc2Cl)cc1,11µM*,.,.,.,11µM*
CCCN1CCN(C(=S)Nc2ccccc2C(F)(F)F)CC1,7%,-2%,16µM*,2%,-2%
Cc1noc(NS(=O)(=O)c2ccc(N/C=C\C(=O)c3cccc4ccccc34)cc2)c1C,-30%,-9%,?,1%,-10%
O=S(=O)(c1ccccc1)N1CCN(c2ncnc3sc(-c4ccccc4)cc23)CC1,-7%,3%,?,0%,-6%
CCOC(=O)c1c(-c2ccccc2)oc2ccc(OCC(O)CNCCN(C)C)cc12 (stereo unspecified),14µM*,?,-15%,-3%,?
CCc1nc(NCc2ccccn2)c2oc3ccccc3c2n1,-24%,-12%,9.2µM*,0%,-14%
COc1ccc2c(c1)c(C(C)=O)c(C)n2CCc1ccccc1,-5%,-18%,13µM*,-1%,7%
CCC1CCCCN1CCCNC(=O)c1ccc2c(c1)N(Cc1ccc(Cl)cc1)C(=O)c1ccccc1S2(=O)=O (stereo unspecified),11µM*,-10%,16%,-4%,?
C=CCSc1nc2ccccc2n1C(=O)/C=C/c1ccc(OC)c(OC)c1,-9%,?,?,?,-6%
COc1cc(OC)c(NC(=O)c2csc(C)c2)cc1Cl,6%,-3%,21%,13µM*,-1%
CCOC(=O)CSc1nn(C)c(=S)s1,1%,-1%,21%,0%,13%
Cc1ccc(NC(=O)c2cc(S(=O)(=O)N3CCc4ccccc43)cn2C)cc1,-17%,1%,?,0%,-23%
OC(CNCCc1ccc(Cl)cc1)COCc1ccco1 (stereo unspecified),6%,-7%,.,2%,12%
